Rab9 promoter act: activates the Rab9 promoter; Potency, µM (highest dose often 9.22 µM), usual class: activators; Huh7 Rab9 promoter-luciferase reporter, luminescence, 24 h; actives 2.8% (n = 320,000); AID 485297; further: nearly all actives have a fitted effect of over 60% in size
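Measured in stably transfected Huh7 cells bearing a Rab9 promoter–luciferase construct: 24 h compound treatment at 37 °C, followed by luminescence detection.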
FLuc counter: firefly luciferase modulation, counter-screen for miR-21 project. P08659. actives 6.9% (n = 360,000). purified FLuc, Km substrates, luminescence inhibition. Potency, µM (series often up to 57.5 µM), actives largely listed as inhibitors; further: nearly all actives have a fitted effect of over 55% in size
Target sequence (P08659 whole entry, looked up): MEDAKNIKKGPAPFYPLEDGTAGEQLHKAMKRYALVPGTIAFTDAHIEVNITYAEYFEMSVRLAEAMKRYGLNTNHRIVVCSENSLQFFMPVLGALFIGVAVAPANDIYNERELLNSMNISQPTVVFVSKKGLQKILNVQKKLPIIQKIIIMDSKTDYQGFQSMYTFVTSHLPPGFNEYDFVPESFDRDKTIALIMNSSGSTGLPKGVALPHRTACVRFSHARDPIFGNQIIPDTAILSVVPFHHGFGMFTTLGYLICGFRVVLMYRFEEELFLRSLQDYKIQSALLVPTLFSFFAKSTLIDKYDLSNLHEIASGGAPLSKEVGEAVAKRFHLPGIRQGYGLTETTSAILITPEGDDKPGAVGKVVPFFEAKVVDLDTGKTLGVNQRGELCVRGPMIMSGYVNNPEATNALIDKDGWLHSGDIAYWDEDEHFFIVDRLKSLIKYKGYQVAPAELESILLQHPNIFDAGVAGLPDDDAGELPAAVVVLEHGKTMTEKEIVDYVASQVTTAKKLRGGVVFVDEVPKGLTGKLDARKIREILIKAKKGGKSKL
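Biochemical qHTS of compounds, final roughly 60 µM downward over six points, against 10 nM purified firefly luciferase using Km concentrations of substrates (10 uM D-luciferin, 10 uM ATP) in Tris acetate pH 7.5 buffer; luminescence output.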
KinaseGlo FLuc: blocks Kinase-Glo luciferase, a counter-screen artifact | Q27757 | Kinase-Glo luciferase, ATP luminescence, 8 min | Potency, µM (doses to about 38.3 µM), usual class: inhibitors | actives 0.28% (n = 200,000) | AID 1379; further: nearly all actives have a fitted effect of over 60% in size
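Luminescence was the read-out, taken after 8-minute incubation at ambient temperature. Luciferase turned over luciferin with 10 uM ATP in imidazole pH 7.2 buffer containing KCl, MgCl2, Tween 20 and BSA.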
ELG1 genotox: genotoxicity induction in ELG1-luciferase HEK293T cells; HEK293T ELG1-luciferase reporter, luminescence, 16 h; Potency, µM (titrated, usually from 46 µM), usual class: activators; actives 1.3% (n = 330,000); further: nearly all actives have a fitted effect of over 60% in size
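Genotoxic stress is detected as increased luminescence from luciferase-tagged ELG1 in HEK293T cells, measured with ONE-Glo after a 16 hr treatment at 37 °C.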
NPC1 prom act: activators of NPC1 promoter. Potency, µM (series often up to 9.22 µM), usual class: activators. actives 2.4% (n = 320,000). Huh7 NPC1 promoter luciferase reporter, 24 h; further: nearly all actives have a fitted effect of over 60% in size
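Luminescence read-out of NPC1 promoter-driven luciferase in stably transfected Huh7 cells; compounds delivered in DMSO and left 24 h at 37C, 5% CO2, qHTS titration format.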
SMN2 splice up: enhancers of SMN2 splice variant expression; actives 2.8% (n = 210,000); Potency, µM (doses to about 46.1 µM), actives largely listed as activators; AID 1458; HEK293 SMN2-luciferase splicing reporter, luminescence, 30-36 h; further: nearly all actives have a fitted effect of over 55% in size
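HEK293 cells carry an SMN2 […]–luciferase reporter in which exon 7 inclusion puts luciferase in frame. Cells were plated 10-12 h before compound addition, then incubated 30-36 h at 37C. ONE-Glo luminescence was read; sodium butyrate at 4.5 mM final served as control.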
Numbers stand for hits; . = inactive; ? = inconclusive; / = no result shown; ! = a repeat was not active. The list is not random: actives were taken first. Their share in the collection is about 7.5%. The call rests on the fitted dose curve; in most records, active means well fitted curve in the direction sought with a large enough effect; inconclusive means small, poorly fitted or top-dose-only effect, or another doubt; inactive means no such curve, though single readings can be large; an effect the other way counts as inactive or inconclusive.

SMILES	Rab9 promoter act	FLuc counter	KinaseGlo FLuc	ELG1 genotox	NPC1 prom act	SMN2 splice up
CN1CCN(CCCNC(=O)c2cnn(-c3ccccc3)c2-n2cccc2)CC1	/	.	/	/	/	.
O=C1C=C(Nc2ccc(Cl)cc2)CC(c2ccc(Cl)cc2)C1 (stereo not drawn)	.	11µM	.	.	.	.
CC[C@H](C)[C@@H](NC(=O)O[C@@H]1Cc2cc(Br)ccc2O[C@H]1c1cccc(OC)c1)C(=O)OC	/	/	.	/	/	.
O=C(Nc1cccnc1)c1cc(-c2ccc(Cl)c(Cl)c2)on1	.	?	/	.	.	/
COc1ccc(/C=N/n2cnnc2SCCO)cc1OC	.	?	.	.	.	.
CC1CCc2sc(C(=O)NCc3ccccn3)cc2C1 (stereo not drawn)	?	19µM	/	18.3µM	.	/
COc1cc(NC(=O)c2ccc3c(c2)OCO3)c2ncccc2c1	.	1.9µM	.	.	.	.
Clc1ccccc1/C=N/NC1=Nc2cccc3cccc1c23	4.47µM	0.849µM	.	16.4µM	?	5.62µM
CC1CCCC(C)N1CCCNC(=O)c1ccc2nc(N3CCOCC3)sc2c1 (stereo not drawn)	.	.	/	.	.	/
CC(C)COn1c(=S)[nH]c2ccccc2c1=O	.	21µM	.	?	.	.
CCCN1C(=O)/C(=C/c2ccc(C)s2)NC1=S	.	26.9µM	.	.	.	.
Cc1ccc(NC(=O)CCc2nc3cccnc3n2-c2ccccc2)cc1	/	.	/	/	/	.
CCOC(=O)c1c(C)c(C(=O)NCc2ccc(Cl)cc2)c(C)n1CC	/	.	/	/	/	.
C(=N\Nc1nc(N2CCCC2)nc(N2CCCC2)n1)/c1cccnc1	.	.	.	.	.	.
O=C(N/N=C/c1ccc(-c2cccc([N+](=O)[O-])c2)o1)c1ccccc1O	?	10.7µM	.	.	.	.
Cc1ccc(C(=O)Nc2sc3c(c2C(=O)O)CCCCC3)o1	3.55µM	2.69µM	7.94µM	.	3.55µM	12.6µM
COc1ccc(NC(=O)C2=Cc3cccc(OC)c3OC2)cc1	2.5µM	5.4µM	.	?	2.8µM	13µM
CCOc1ccc(NC(=O)CCCc2cc(-c3ccc(OCC)cc3)on2)cc1	.	.	.	.	.	.
S=C(Nc1ccccn1)c1ccccn1	2.5µM	7.6µM	.	13µM	2.8µM	20µM
C=CCC(C)(O)/C=C/c1ccccc1 (stereo not drawn)	/	/	.	/	/	.
CCCOc1ccc(/C=C/C(=O)N2CCN(c3ccccn3)CC2)cc1	.	?	.	.	.	.
COC(=O)c1ccccc1NC(=O)CN1CCC(C(=O)c2ccc3c(c2)OCCO3)CC1	.	.	.	.	.	.
CCOc1ccc(-n2c(=O)c3c(C)c(C)sc3n(Cc3c(F)cccc3Cl)c2=O)cc1	/	.	/	/	/	.
O=C(Oc1ccc2c3c(c(=O)oc2c1)CCC3)c1ccco1	.	13µM	.	.	.	.
Cn1c(CNc2ccc(Br)cc2)nc2ccccc21	2.8µM	2.7µM	/	?	1.6µM	/
SMILES	Rab9 promoter act	FLuc counter	KinaseGlo FLuc	ELG1 genotox	NPC1 prom act	SMN2 splice up
O=c1oc2ccc3ccccc3c2cc1-c1nnc(-c2ccccc2)o1	.	.	.	.	.	.
Cc1ccc(/C=C/c2onc(C)c2S(=O)(=O)N2CCC(C(=O)NCc3ccc(OC(C)C)cc3)CC2)cc1	/	.	/	/	/	/
Cc1ccc(-c2csc(NC(=O)CSC3=NCCS3)n2)cc1	.	13.5µM	.	?	.	.
CC(=O)c1cccc(NC(=O)C(=O)c2cn(CC(=O)N3CCCCC3)c3ccccc23)c1	.	8.5µM	.	.	.	.
Cc1nn(-c2ccccc2)c2nc(C3CC3)cc(C(=O)Nc3ccc(F)cc3)c12	/	.	/	/	/	/
C#C[C@]1(O)CC[C@@H]2[C@H]3CCC4=Cc5oncc5C[C@]4(C)[C@@H]3CC[C@@]21C	/	/	.	/	/	.
COc1cc(SC)ccc1C(=O)Nc1ccc2c(c1)OCO2	1.6µM	1.3µM	.	2.6µM	0.89µM	11µM
CC(C)c1ccc(S(=O)(=O)NCc2ccc3c(c2)CCN3C(=O)c2ccccc2)cc1	/	.	/	/	/	/
CCOC(=O)c1cc(-c2ccc(C)cc2)n(CC(=O)Nc2ccccc2F)c1C	/	.	/	/	/	.
Cc1ccc(C)c(N2CCN(C(=O)c3cc4c(=O)n(Cc5cccnc5)ccc4nc3C)CC2)c1	/	.	/	/	/	/
O=C(O)c1cccc(-n2cc(-c3cccc(C(F)(F)F)c3)cn2)c1	0.35µM	1.2µM	/	?	0.32µM	/
CCCC(=O)Nc1nnc(S(=O)(=O)N2CCCCCC2)s1	.	11µM!	/	.	.	/
O=C(Nc1ccccc1)c1c(F)cccc1F	.	.	.	.	.	.
Clc1cccc(N2CCN(c3nc4ccccc4c4nc(-c5cccnc5)nn34)CC2)c1	/	.	/	/	/	.
COc1cccc(CNC(=O)Cn2ncn3cccc3c2=O)c1OC	.	.	/	.	.	/
COc1ccccc1-c1nnc(NC(=O)C(C)Sc2nncn2C)s1 (stereo not drawn)	.	19µM	.	.	.	.
CCOc1nc(-c2ccc(OC)cc2)ccc1-c1noc(-c2ccncc2)n1	.	.	.	.	.	.
COc1ccc(CCn2c(O)cc3nn(-c4nc5ccccc5s4)c(=O)c-3c2C)cc1	?	9.5µM	/	.	2.8µM	/
Cc1cccc(NC(=O)/C=C/c2ccc(Cl)cc2)n1	2.2µM	1.1µM	.	.	4µM	3.5µM
c1ccc(-c2cnc(-c3cccnc3)o2)cc1	?	15.1µM	.	?	?	.
O=C1c2ccccc2-c2ccc(C(=O)N3CCCCC3)cc21	?	27µM	.	?	?	.
O=C(Cn1nnc(-c2ccccc2)n1)OCc1ccccc1	.	?	.	.	.	.
Oc1ccc(Cl)cc1CNc1cnc2ccccc2c1	.	.	/	.	.	/
CCCn1nc(NS(=O)(=O)c2cccc3nonc23)c2cc3cc(C)ccc3nc21	.	11µM	/	.	.	/
COc1cccc(CNc2ccc(F)c(Cl)c2)c1OC	.	.	.	.	.	.
N#Cc1cccc(-c2nc(N3CCNCC3)c3ccccc3n2)c1	/	/	.	/	/	.
O=C(N/N=C/c1cccc(F)c1)c1csc2c1CCCC2	1.3µM	4.8µM	.	?	1µM	14µM
COc1ncc2nc(CCc3ccccc3)c(=O)n(C)c2n1	/	/	.	/	/	14.1µM
